This is part of a sample that, as a whole, favours compounds with a hit. Of some 83,000 tested, about 20% had one in any assay.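 How to read the values: 0–100, growth inhibition (40 = 60% inhibited); 0, no net growth; -100 to 0, cell death (-40 = 40% of starting cells died; -100 = all dead).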 Unmarked numbers belong to inactive results. The source made the active and inactive calls. The calls were made as follows: active = growth percent below 10; inactive = the rest.

This test relates to MDA-MB-468 breast. In words: NCI-60 one-dose screen, 48 h (100 = growth as untreated, 0 = no growth, -100 = all killed). The settings on record: 10 µM unless noted.
In the case of `O=C(Nc1ccc(Oc2ccc(F)cc2)c(Cl)c1)c1cccnn1`, the growth was 39.3%. The result for `O=C(NCc1ccc(F)cc1)C1CN(c2ccc(Cl)cc2)N(c2ccc(Cl)cc2)C1=O` (stereo not given) reads 43.1%. The result for `O=C(O)CC1CCCCC1c1ccccc1` (stereo not given) reads 105%; that for `O=S(=O)(NCCNc1nccc(-c2c(-c3ccc(F)c(O)c3)nc3sccn23)n1)c1ccccc1`, 83.2%. For `CC(=O)NC(CCC(=O)c1ccccc1)C(=O)O` (stereo not given) the value was 93.6%. For the molecule `CC(=O)c1c[nH]c2ccccc12`, the growth is 104%. `CC1=CC2OC34COC3CC(OC(=O)C(F)(F)F)C4(C)C2(C)CC1` (stereo not given): the growth was 87.5%.

For the molecule `Cc1cc(Cl)c2c(Cl)ccc(Cl)c2n1`, the growth is 105%. As to `N#Cc1c(N)c(C(=O)c2ccc3c(c2)OCCO3)n2c1CCCC2`, the growth is 35.5%.

As for `Cc1nc(C)c(C(=O)O)cc1C(=O)O`, the growth is 109%. Take `COc1ccc(C2c3ccc4ccccc4c3Oc3nc(C)[nH]c(=O)c32)cc1` (stereo not given): the growth was 111%.

As to `Cc1ccc(CNc2ccc3nc(CCC(C)C)[nH]c3c2)cc1`, the growth is 78.3%. The result for `CCCCCOC(=O)c1ccccc1O` reads 107%. `CCOC(=O)C(c1ccccc1)N1C(=O)c2ccccc2C1=O` (stereo not given): the growth is 137%. The result for `O=c1nc2oc3ccc4ccccc4c3cc-2s1` reads -3.68% (active); that for `CC1CCN(CCOc2ccc(CNc3ccc4nc(CCC5CCCCC5)[nH]c4c3)cc2)CC1`, 14.2%.

On to `COc1ccc(-c2nc3sccn3c2/C=C/C(=O)c2cc(F)cc(F)c2)cc1`, for which the growth is 85.8%.

For the molecule `c1ccc(-c2nnc(Nc3ccc4c(c3)OCCO4)o2)c(NCc2ccncc2)c1`, the growth is -33.4% (active). For `COc1ccc(-c2nn(-c3ccc(NC(=O)c4ccc(Cl)c(Cl)c4)cc3)cc2-c2ccncc2)cc1Cl` the value was 47%; for `CCN(CC)N=Nc1nn(C(=O)Nc2ccc(Cc3ccccc3)cc2)c2ccc(Cl)cc12`, 101%; for `COc1cc2c3c(n(C4CCNCC4)c(=O)c2cc1OC)-c1cc2c(cc1C3=O)OCO2`, -81% (active). The result for `Cc1nc2c3c(-c4ccccc4)c(-c4ccccc4)oc3ncn2n1` reads 93.9%; that for `CN(c1ncccc1CNc1nc(Nc2ccc3c(c2)CC(=O)N3)ncc1C(F)(F)F)S(C)(=O)=O`, -44.5% (active).

Consider `Cc1ccc(C2CC(c3cccs3)=NN2c2ccc(S(N)(=O)=O)cc2)s1` (stereo not given), for which the growth is 16.3%. With `CC(=O)c1ccc(NC(=O)Nc2ccc(S(=O)(=O)Nc3ccc(Cl)nn3)cc2)cc1`, the growth was 107%. With `CCCC1OC(c2ccco2)OCC1CC` (stereo not given), the growth is 118%. The result for `Cc1[nH]c(C(=O)Nc2cccc(OC3CCNCC3)c2)c(Cl)c1Cl` reads 40.9%; that for `CCOC(=O)/C=C1\S/C(=N\Nc2cc(=O)[nH]c3ccccc23)N(c2ccccc2)C1=O`, 105%; that for `COc1ccc(/C=N/Nc2nc3ccccc3s2)cc1`, 84.8%. For `CNc1ccc(Nc2cccc(C)c2)c2c1C(=O)c1ccccc1C2=O` the value was -13.1% (active); for `C=C1CCC2C3(C)COC(c4ccc(N(C)C)cc4)OC3CCC2(C)C1C/C=C1/C(=O)OCC1O` (stereo not given), 22.2%; for `COCC(N)=O`, 101%. The result for `O=S(=O)(NCCNc1cc(-c2cn(-c3ccccc3)nc2-c2cccc(O)c2)ccn1)c1ccc(C(F)(F)F)cc1` reads 21.6%.

With `COc1cc(/C=N/Nc2ncc(-c3cc4cc5c(cc4o3)OCO5)s2)cc(OC)c1OC`, the growth was 25.2%. The result for `C#CC#CC#CC#CC#CC#CC#CC#CC[C@@H]1OC[C@H](COC(=O)O[C@@H](C(=O)O[C@H]2C[C@@]3(O)[C@@H](OC(=O)c4ccccc4)[C@@H]4[C@]5(OC(C)=O)CO[C@@H]5C[C@H](O)[C@@]4(C)C(=O)[C@H](OC(C)=O)C(=C2C)C3(C)C)[C@@H](NC(=O)c2ccccc2)c2ccccc2)O1` reads -8.1% (active). As to `COC(=O)c1cc2oc(/C=N/NC(=O)c3cc4oc(-c5cccc(C(F)(F)F)c5)cc4[nH]3)cc2n1Cc1ccccc1`, the growth was 106%. Turning to `Cc1ccccc1NC(=O)Cn1cc(CN2CCN(c3ccnc4cc(Cl)ccc34)CC2)nn1`, the growth was 93%.

Regarding `CC(=O)n1nc(C(=O)OC(C)C)c2cc(C)c(C)cc21`, the growth was 92.9%.

Consider `COc1ccc(Nc2ncnc3c2c(SC)nn3-c2ccccc2)cc1`, for which the growth is 69.2%.

Regarding `O=C(Nc1cc(C(F)(F)F)cc(C(F)(F)F)c1)Nc1ccc2oc(=O)ccc2c1`, the growth is -5.53% (active).

The values above are taken from PubChem BioAssay (NCI).
